Records with an inconclusive call do not appear. Entries that show only a call come without a potency. Unmarked numbers belong to inactive results. Active and inactive are the calls of the source. Calls come from the whole dose curve; as a rule, active = well fitted cell-killing curve with a large enough effect in the repeat runs; inconclusive = weak or mixed curves, or effect the other way; inactive = flat fitted curve, though single readings scatter.
assay: cAMP Responsive Elements (CRE) small molecule agonists, cell-based qHTS assay: qHTS cell viability counter screen (AID 2060914); conditions: CRE-bla HEK293T viability, CellTiter-Glo luminescence, 5 h; series mostly up to 92.4 µM; note: nearly all actives have a fitted effect of over 50% in size
Method in brief: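 Cells are seeded and incubated 18 h, treated with compounds in DMSO for 3 h, read for the bla reporter, then given CellTiter-Glo; luminescence is measured after 30 min at room temperature.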
Potency is the fitted concentration of half-maximal effect.

Row | Structure (SMILES) | Potency | activity change, negative = cytotoxicity
1 | CC(=O)CC(C)(C)C1CCCCC1 | inactive | 
2 | CC[C@@]1(c2ccccc2)NC(=O)N(C)C1=O | inactive | 
3 | C[C@H](NC(CCc1ccccc1)C(=O)O)C(=O)N1CCC[C@H]1C(=O)O (stereo not given in full) | inactive | 
4 | O=C(OC(=O)c1ccccc1)c1ccccc1 | inactive | 
5 | C[C@]12C[C@H](O)[C@H]3[C@@H](CCC4=CC(=O)CC[C@@]43C)[C@@H]1CC[C@@H]2C(=O)CO | inactive | 
6 | CCCC(C)CO (stereo not given) | inactive | 
7 | NS(=O)(=O)c1cc(C(=O)O)c(NCc2ccco2)cc1Cl | inactive | 
8 | CCCCNC1CC(C)(C)NC(C)(C)C1 | inactive | 
9 | CCCC(=O)OCC(COC(=O)CCC)OC(=O)CCC | inactive | 
10 | COc1ccnc(CS(=O)c2nc3cc(OC(F)F)ccc3[nH]2)c1OC (stereo not given) | inactive | 
11 | CCN(CC)c1ccc(C=O)cc1 | inactive | 
12 | CCn1cc(C(=O)O)c(=O)c2cc(F)c(N3CCNCC3)nc21 | inactive | 
13 | CCn1nc(C)c2c1C(=O)NCC(c1ccc(O)cc1)=N2 | inactive | 
14 | CCCCC | inactive | 
15 | CCN(O)CC | inactive | 
16 | CCc1nnc(NS(=O)(=O)c2ccc(N)cc2)s1 | inactive | 
17 | C=CN1CCCCCC1=O | inactive | 
18 | CCOC(=O)COc1cc(-n2ncc(C(F)(F)F)c(C)c2=O)c(F)cc1Cl | inactive | 
19 | Clc1ccccc1-c1nc(-c2ccncc2)no1 | inactive | 
20 | NC(=O)c1ccccc1[N+](=O)[O-] | inactive | 

Row | Structure (SMILES) | Potency | activity change, negative = cytotoxicity
21 | CC(C)c1ccccc1O | inactive | 
22 | CCCC(c1cc(C(C)(C)C)c(O)cc1C)c1cc(C(C)(C)C)c(O)cc1C | 31 µM (active) | 
23 | CCCCCCC(C)Nc1ccc(Nc2ccccc2)cc1 (stereo not given) | inactive | 
24 | [K+] | inactive | 
25 | ICCc1ccccc1 | inactive | 
26 | Clc1ccc(Cn2c(CN3CCCC3)nc3ccccc32)cc1 | inactive | 
27 | Oc1ccc2c(c1)CCC2 | inactive | 
28 | CC(C)=CCCC(C)CCOC(=O)C(C)C (stereo not given) | inactive | 
29 | CCN(CCO)c1cccc(C)c1 | inactive | 
30 | NC(=O)C(=O)N/N=C/c1ccc([N+](=O)[O-])o1 | inactive | 
31 | COc1ccc(/C=C/C(=O)c2ccc(OC)cc2OC)cc1 | inactive | 
32 | Cc1cc(=O)oc2cc(O)cc(O)c12 | inactive | 
33 | CCC(Cc1ccccc1)(C(=O)c1ccc(N2CCOCC2)cc1)N(C)C (stereo not given) | inactive | 
34 | Cc1nnc(SCC2=C(C(=O)O)N3C(=O)[C@@H](NC(=O)Cn4cnnn4)[C@H]3SC2)s1 | inactive | 
35 | CCCOCCC | inactive | 
36 | CCCCC1C(=O)N(c2ccccc2)N(c2ccc(O)cc2)C1=O (stereo not given) | inactive | 
37 | C[C@](N)(Cc1ccc(O)cc1)C(=O)O |  | -8.98% [at 8.39 µM]
38 | CN1Cc2cc(C(=O)N3CCC(C4CCNCC4)CC3)ccc2NC(CC(=O)O)C1=O (stereo not given) | inactive | 
39 | O=C1OC(O)C(C(Cl)Cl)=C1Cl (stereo not given) | inactive | 
40 | O=[N+]([O-])c1ccc(NCCO)c(OCCO)c1 | inactive | 

Reference: PubChem BioAssay (Tox21)
